Outcome and AC50 data for 8 molecules are collected here from PubChem BioAssay (EPA / NIEHS).

As usually defined, the AC50 is the midpoint of the concentration-response curve, whichever way the signal moves.

Records with an inconclusive call do not appear. Activity calls are given as the source filed them. The calls were made as follows, unless noted: active = hit-call score of the fitted dose curve at least 0.9, where 1 is the maximum; inconclusive = response in the unintended direction; inactive = score below 0.9.

Assay [1] can be described thus: CLD_ACTIN_24hr: CellzDirect (CLD) Gene Expression Assay for Baseline Control (Actin) at 24 hours (AID 2283670). The method, boiled down:
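Primary human hepatocytes dosed over multiple concentrations with 0.2% DMSO vehicle; actin mRNA measured at 24 h by qNPA chemiluminescence. Background control endpoint, fitted as gain of signal versus DMSO.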

Read-out in assay [2]: xenobiotic metabolism (CYP1A1), CYP1A1 (gene 1543)
Briefly: CLD_CYP1A1_24hr: CellzDirect (CLD) Gene Expression Assay for xenobiotic metabolism (CYP1A1) at 24 hours (AID 2283673).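 Also: CYP1A1 mRNA level by quantitative nuclease protection with chemiluminescence.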 A digest of the protocol:
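Primary human hepatocytes dosed daily with fresh solutions in 0.2% DMSO vehicle. mRNA measured at 24 h by quantitative nuclease protection assay with chemiluminescence; gain-of-signal fit versus DMSO, with morphology-based cytotoxicity flags.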

Read-out in assay [3]: ABC Transporter (ABCB11), ABCB11 (gene 8647)
The experiment in a line: CLD_ABCB11_24hr: CellzDirect (CLD) Gene Expression Assay for ABC Transporter (ABCB11) at 24 hours (AID 2283674; active = hit-call score of the fitted dose curve at least 0.9, where 1 is the maximum; inactive = score below 0.9). The method, boiled down: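 Primary human hepatocytes were dosed daily for two days, with 0.2% DMSO vehicle. ABCB11 mRNA induction was measured at 24 hours by quantitative nuclease protection assay with chemiluminescence. Gain of signal was fitted relative to DMSO.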

The nature of assay [4]: CLD_ACTIN_6hr: CellzDirect (CLD) Gene Expression Assay for Baseline Control (Actin) at 6 hours (AID 2283676).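 Also: active means increased actin mRNA relative to DMSO vehicle.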 The method, boiled down:
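Primary human hepatocytes dosed with fresh chemical solutions (vehicle 0.2% DMSO), harvested at 6 h. Actin mRNA quantified by quantitative nuclease protection assay with chemiluminescent read-out, as background control relative to DMSO.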

Read-out in assay [5]: Cytochrome P450 2B6 (Homo sapiens) (UniProt P20813)
The experiment in a line: CLD_CYP2B6_6hr: CellzDirect (CLD) Gene Expression Assay for xenobiotic metabolism (CYP2B6) at 6 hours (AID 2283677).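 Also: actives raise CYP2B6 transcript above DMSO baseline so AC50 marks an inducer.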 The method, boiled down:
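Primary human hepatocytes dosed with chemicals at multiple concentrations, vehicle 0.2% DMSO; CYP2B6 mRNA induction measured 6 h after dosing by quantitative nuclease protection assay with chemiluminescence, gain of signal fitted relative to DMSO.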

A short description of assay [6]: CCTE_Padilla_ZF_144hpf_TERATOSCORE: (Legacy) CCTE's 144 Hour Post-fertilization zebrafish Assay Teratoscore, Padilla Lab (AID 2283679; active = hit-call score of the fitted dose curve at least 0.9, where 1 is the maximum; inactive = score below 0.9;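 as to AC50: zebrafish embryos with chorions exposed by immersion from 6-8 hpf to 5 dpf with daily renewal; teratogenicity score from eye scoring of death hatching and malformations at 144 hpf; higher score means more developmental defects relative to DMSO baseline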). The method, boiled down: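 Larvae scored by eye at 144 hpf for death, hatching and malformations after a day in clean Hanks'. Before that, daily-renewed exposure at 80 uM (0.4% DMSO, 26C) from roughly 6-8 hpf through 5 dpf, 4 embryos per chemical.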

Read-out in assay [7]: Glyceraldehyde-3-phosphate dehydrogenase (Homo sapiens) (UniProt P04406)
The experiment in a line: CLD_GAPDH_6hr: CellzDirect (CLD) Gene Expression Assay for Baseline Control (Glyceraldehyde 3-phosphate dehydrogenase) at 6 hours (AID 2283681).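 Also: active means increased signal relative to DMSO vehicle.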 The method, boiled down:
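Primary human hepatocytes from two donor preparations, dosed at multiple concentrations with 0.2% DMSO vehicle; GAPDH mRNA measured 6 h after dosing by chemiluminescent quantitative nuclease protection assay (qNPA) on denatured lysates. Serves as background control; cytotoxicity annotated by morphology.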

Read-out in assay [8]: xenobiotic metabolism (CYP1A2), CYP1A2 (gene 1544)
The experiment in a line: CLD_CYP1A2_24hr: CellzDirect (CLD) Gene Expression Assay for xenobiotic metabolism (CYP1A2) at 24 hours (AID 2283683). The method, boiled down:
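Primary human hepatocytes from two donor preparations dosed daily with multiple concentrations of chemical, 0.2% DMSO vehicle. CYP1A2 mRNA at 24 h quantified by qNPA chemiluminescence; gain of signal analyzed relative to DMSO. Cytotoxicity flagged by phase-contrast morphology.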

Read-out in assay [9]: Broad substrate specificity ATP-binding cassette transporter ABCG2 (Homo sapiens) (UniProt Q9UNQ0)
The experiment in a line: CLD_ABCG2_24hr: CellzDirect (CLD) Gene Expression Assay for ABC Transporter (ABCG2) at 24 hours (AID 2283685). The method, boiled down:
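Primary human hepatocytes were dosed daily with ToxCast chemicals at multiple concentrations (vehicle 0.2% DMSO). ABCG2 mRNA was measured at 24 h by qNPA chemiluminescence; induction was scored as gain of signal versus DMSO.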

Read-out in assay [10]: Cytochrome P450 2C19 (Homo sapiens) (UniProt P33261)
Briefly: CLD_CYP2C19_24hr: CellzDirect (CLD) Gene Expression Assay for xenobiotic metabolism (CYP2C19) at 24 hours (AID 2283687).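 Also: activity means mRNA induction above DMSO vehicle baseline.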 The method, boiled down: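 Primary human hepatocytes (two donor preparations) dosed daily with fresh test chemical in 0.2% DMSO vehicle; CYP2C19 mRNA induction measured at 24 h by quantitative nuclease protection assay with chemiluminescence, fitted for gain of signal versus DMSO.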

Read-out in assay [11]: Cytochrome P450 (CYP24A1_1), CYP24A1 (gene 1591)
The experiment in a line: LTEA_HepaRG_CYP24A1_1: Life Technologies and Expression Analysis (LTEA) Assay for Cytochrome P450 (CYP24A1_1) using HepaRG (AID 2283671; active = hit-call score of the fitted dose curve at least 0.9, where 1 is the maximum; inactive = score below 0.9). Particulars: mRNA level, 48 h; actives raise or lower the signal. The method, boiled down: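 HepaRG, 48 h exposure, 8-pt half-log series from 100 uM in 0.5% DMSO, duplicates. Readout: TaqMan qRT-PCR of CYP24A1 mRNA, housekeeping-normalized (ACTB/GAPDH/POLR2A). Bidirectional curve fit vs DMSO baseline.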

Read-out in assay [12]: glucuronosyltransferase (UGT1A1), UGT1A1 (gene 54658)
The experiment in a line: CLD_UGT1A1_6hr: CellzDirect (CLD) Gene Expression Assay for glucuronosyltransferase (UGT1A1) at 6 hours (AID 2283672). A digest of the protocol: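 Primary human hepatocytes from two donor preparations, dosed with fresh solutions in 0.2% DMSO, harvested at 6 h. UGT1A1 mRNA measured by qNPA chemiluminescence; induction fitted upward versus DMSO.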

Read-out in assay [13]: ABC Transporter (ABCB11), ABCB11 (gene 8647)
The experiment in a line: CLD_ABCB11_6hr: CellzDirect (CLD) Gene Expression Assay for ABC Transporter (ABCB11) at 6 hours (AID 2283675).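 Also: hits raise ABCB11 mRNA level so AC50 marks induction.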 A digest of the protocol:
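Human primary hepatocytes (two donor preparations) given fresh chemical daily at multiple concentrations, vehicle 0.2% DMSO. ABCB11 mRNA induction measured 6 h after dosing by qNPA chemiluminescence versus DMSO; cytotoxicity annotated from morphology.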

Read-out in assay [14]: Cytochrome P450 2C19 (Homo sapiens) (UniProt P33261)
The experiment in a line: CLD_CYP2C19_6hr: CellzDirect (CLD) Gene Expression Assay for xenobiotic metabolism (CYP1A2) at 6 hours (AID 2283678). The method, boiled down:
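Primary human hepatocytes from two donor preparations were dosed daily, with 0.2% DMSO as vehicle, and harvested 6 h after dosing. CYP2C19 mRNA induction was measured by qNPA chemiluminescence and fitted as gain of signal against DMSO.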

Read-out in assay [15]: ABC Transporter (ABCB1), ABCB1 (gene 5243)
Briefly: CLD_ABCB1_24hr: CellzDirect (CLD) Gene Expression Assay for ABC Transporter (ABCB1) at 24 hours (AID 2283684). A digest of the protocol:
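Primary human hepatocytes, two donor preparations, dosed daily with fresh solutions; vehicle 0.2% DMSO; harvested at 24 h. ABCB1 mRNA measured by quantitative nuclease protection assay (chemiluminescence); morphology-based cytotoxicity annotated.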

Read-out in assay [16]: Cytochrome P450 3A4 (Homo sapiens) (UniProt P08684)
Briefly: CLD_CYP3A4_24hr: CellzDirect (CLD) Gene Expression Assay for xenobiotic metabolism (CYP3A4) at 24 hours (AID 2283689). The method, boiled down:
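Primary human hepatocytes from two donors dosed daily with fresh compound for two days, 0.2% DMSO vehicle. CYP3A4 mRNA at 24 hr by qNPA chemiluminescence; gain-of-signal fit versus DMSO, cytotoxicity flagged by morphology.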

Read-out in assay [17]: Cytochrome P450 3A4 (Homo sapiens) (UniProt P08684)
Briefly: CLD_CYP3A4_6hr: CellzDirect (CLD) Gene Expression Assay for xenobiotic metabolism (CYP3A4) at 6 hours (AID 2283680). A digest of the protocol:
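Primary human hepatocytes (two donor preparations) dosed; CYP3A4 mRNA harvested at 6 h and quantified by qNPA chemiluminescence. Gain of signal fitted against 0.2% DMSO vehicle; cytotoxicity flagged by phase-contrast morphology.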

Read-out in assay [18]: Cytochrome P450 2B6 (Homo sapiens) (UniProt P20813)
Briefly: CLD_CYP2B6_24hr: CellzDirect (CLD) Gene Expression Assay for xenobiotic metabolism (CYP2B6) at 24 hours (AID 2283686). A digest of the protocol:
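Primary human hepatocytes dosed daily for two days with fresh solutions, harvested at 24 hours; mRNA induction quantified by qNPA chemiluminescence, gain of signal vs 0.2% DMSO vehicle. Cytotoxicity annotated from phase-contrast morphology.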

Read-out in assay [19]: HMG-CoA synthase (HMGCS2), HMGCS2 (gene 3158)
Briefly: CLD_HMGCS2_6hr: CellzDirect (CLD) Gene Expression Assay for HMG-CoA synthase (HMGCS2) at 6 hours (AID 2283682).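 Also: actives raise HMGCS2 transcript above the 0.2% DMSO vehicle baseline.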 A digest of the protocol:
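Primary human hepatocytes dosed daily with fresh chemical, 0.2% DMSO vehicle; HMGCS2 mRNA measured at 6 h by qNPA chemiluminescence. Gain of signal fitted against DMSO; cytotoxicity flagged from phase-contrast morphology.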

Sequence of Cytochrome P450 3A4 (Homo sapiens) (P08684 whole entry, looked up): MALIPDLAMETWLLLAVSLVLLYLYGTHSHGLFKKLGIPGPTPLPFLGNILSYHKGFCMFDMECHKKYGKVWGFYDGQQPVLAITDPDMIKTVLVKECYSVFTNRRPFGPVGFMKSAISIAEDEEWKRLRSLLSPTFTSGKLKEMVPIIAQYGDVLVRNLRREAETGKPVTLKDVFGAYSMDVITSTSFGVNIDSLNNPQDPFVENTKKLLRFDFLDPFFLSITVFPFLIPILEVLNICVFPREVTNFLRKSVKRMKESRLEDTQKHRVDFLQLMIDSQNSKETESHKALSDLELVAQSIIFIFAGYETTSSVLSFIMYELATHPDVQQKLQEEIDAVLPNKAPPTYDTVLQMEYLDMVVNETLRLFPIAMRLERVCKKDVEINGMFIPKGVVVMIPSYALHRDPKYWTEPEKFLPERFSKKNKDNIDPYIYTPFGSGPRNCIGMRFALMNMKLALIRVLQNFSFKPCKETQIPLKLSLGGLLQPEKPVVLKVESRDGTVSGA
Sequence of Broad substrate specificity ATP-binding cassette transporter ABCG2 (Homo sapiens) (Q9UNQ0 whole entry, looked up): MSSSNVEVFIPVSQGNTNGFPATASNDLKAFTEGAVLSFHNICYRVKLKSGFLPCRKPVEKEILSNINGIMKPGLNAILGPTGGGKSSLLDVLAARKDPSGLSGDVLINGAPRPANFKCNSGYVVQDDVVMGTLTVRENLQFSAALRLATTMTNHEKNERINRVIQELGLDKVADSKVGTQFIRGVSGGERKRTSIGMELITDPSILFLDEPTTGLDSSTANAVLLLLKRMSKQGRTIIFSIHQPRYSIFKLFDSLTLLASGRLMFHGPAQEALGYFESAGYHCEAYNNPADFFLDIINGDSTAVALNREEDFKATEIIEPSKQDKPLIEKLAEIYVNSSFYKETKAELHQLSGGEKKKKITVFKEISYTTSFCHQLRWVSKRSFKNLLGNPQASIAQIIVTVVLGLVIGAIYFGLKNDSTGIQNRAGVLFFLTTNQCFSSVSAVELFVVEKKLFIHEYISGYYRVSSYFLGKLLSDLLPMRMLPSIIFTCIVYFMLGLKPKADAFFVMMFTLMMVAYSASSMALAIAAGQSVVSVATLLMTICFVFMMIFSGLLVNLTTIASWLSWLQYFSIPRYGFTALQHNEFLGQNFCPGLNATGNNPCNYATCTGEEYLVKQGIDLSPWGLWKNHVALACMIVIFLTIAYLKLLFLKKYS
Sequence of Cytochrome P450 2C19 (Homo sapiens) (P33261 whole entry, looked up): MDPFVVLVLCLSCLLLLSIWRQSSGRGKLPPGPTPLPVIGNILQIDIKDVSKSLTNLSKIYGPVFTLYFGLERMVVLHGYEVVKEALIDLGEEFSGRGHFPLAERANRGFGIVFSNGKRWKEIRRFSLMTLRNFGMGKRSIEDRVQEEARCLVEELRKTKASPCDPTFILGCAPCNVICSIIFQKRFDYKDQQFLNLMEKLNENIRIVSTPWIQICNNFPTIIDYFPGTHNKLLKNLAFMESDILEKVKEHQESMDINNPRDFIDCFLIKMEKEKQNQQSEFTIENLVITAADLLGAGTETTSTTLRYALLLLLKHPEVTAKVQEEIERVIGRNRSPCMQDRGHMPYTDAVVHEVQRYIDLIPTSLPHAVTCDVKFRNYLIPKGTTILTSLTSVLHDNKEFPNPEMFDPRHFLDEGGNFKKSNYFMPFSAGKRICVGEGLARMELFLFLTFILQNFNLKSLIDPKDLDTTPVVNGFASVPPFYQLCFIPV
Sequence of Glyceraldehyde-3-phosphate dehydrogenase (Homo sapiens) (P04406 whole entry, looked up): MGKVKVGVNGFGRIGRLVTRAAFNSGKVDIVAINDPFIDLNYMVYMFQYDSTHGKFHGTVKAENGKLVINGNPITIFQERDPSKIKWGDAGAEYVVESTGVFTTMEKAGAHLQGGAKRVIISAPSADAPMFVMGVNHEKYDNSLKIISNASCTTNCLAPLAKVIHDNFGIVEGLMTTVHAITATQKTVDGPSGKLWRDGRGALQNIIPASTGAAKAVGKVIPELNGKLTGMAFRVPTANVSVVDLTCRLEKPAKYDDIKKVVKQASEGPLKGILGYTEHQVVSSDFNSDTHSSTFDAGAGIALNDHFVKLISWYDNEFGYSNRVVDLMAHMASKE

`CSc1nnc(C(C)(C)C)c(=O)n1N`: the outcome in assay [1], in assay [2], in assay [3], in assay [4], in [6] and in assay [7] was inactive. The molecule was classed as inactive in assay [9] and in assay [10]. The AC50 in assay [5] is 10.9 µM (active); in assay [8], 20 µM (active).
As to `CC[C@H](C)[C@H]1O[C@]2(C=C[C@@H]1C)C[C@@H]1C[C@@H](C/C=C(\C)[C@@H](O[C@H]3C[C@H](OC)[C@@H](O[C@H]4C[C@H](OC)[C@@H](NC)[C@H](C)O4)[C@H](C)O3)[C@@H](C)/C=C/C=C3\CO[C@@H]4[C@H](O)C(C)=C[C@@H](C(=O)O1)[C@]34O)O2`, the molecule was called inactive in assay [1], in assay [11], in assay [12], in assay [2], in assay [13] and in assay [4]. Further, the result in assay [15], in assay [9] and in assay [10] was inactive. Also, the AC50 was 0.205 µM (active) in assay [3], 32.6 µM (active) in [14] and 3.41 µM (active) in [6].
`CCC(=NOC/C=C/Cl)C1=C(O)CC(C2CCOCC2)CC1=O` (centres undefined): the call in [1], in assay [3], in assay [4], in assay [5], in assay [14] and in assay [6] was inactive. The result in [7], in assay [15] and in assay [16] was inactive.
In the case of `CNC(=O)ON=C(C)SC`, the result in assay [1], in assay [3], in assay [13], in [4], in [5] and in assay [14] was inactive. For the same molecule, the call in assay [7], in [9], in [10] and in assay [16] was inactive. In [6], the AC50 is 73.3 µM (active).
With `COc1cccc(C(=O)NN(C(=O)c2cc(C)cc(C)c2)C(C)(C)C)c1C`, the call in assay [1], in [3], in [13], in assay [14], in assay [6] and in assay [9] was inactive. The result in assay [10] was inactive. Further, the half-maximal activity concentration (AC50) in assay [5] was 1.29 µM (active); in assay [17] it was 0.886 µM (active); in assay [18], 2.35 µM (active).
Consider `CSC1=N[C@@](C)(c2ccccc2)C(=O)N1Nc1ccccc1`, for which the outcome in assay [1], in [4], in [17], in [7], in assay [9] and in assay [18] was inactive. Besides, in [16], the call was inactive. Besides, the AC50 in assay [5] is 1.88 µM (active); in assay [6] it was 3.03 µM (active).
As for `CN(C)NC(=O)CCC(=O)O`, the molecule was classed as inactive in assay [1], in assay [3], in assay [13], in assay [4], in [5] and in [6]. Further, the molecule was classed as inactive in assay [7], in assay [19], in assay [9] and in assay [10].
Regarding `FC(F)C(F)(F)OCC(Cn1cncn1)c1ccc(Cl)cc1Cl` (centres undefined), the molecule was called inactive in assay [1], in assay [12], in assay [15] and in [9]. In addition, the AC50 in assay [5] is 1.12 µM (active); in assay [6], 57.8 µM (active); in [8] it was 1.46 µM (active); in assay [16], 0.949 µM (active).
